{"source": "PubChem BioAssay AID1851", "about": "(National Center for Advancing Translational Sciences (NCATS), 2009)", "note": "Several values for one entry are separate records, joined by “and”; a condition that tells them apart may be missing. Equal values may be shown once. The whole screen tested about 16,000 compounds, of which about 2,600 (16%) were called active. Not shown: some 20% with an inconclusive outcome. Only a selection was taken, and actives are over-represented in it overall. A number with no mark means an inactive call. The call rests on the fitted dose curve; in most records, active means well fitted curve in the direction sought with a large enough effect; inconclusive means small, poorly fitted or top-dose-only effect, or effect the other way; inactive means no such curve, though single readings can be large or run the other way. On the % scale 0 is the no-effect control and ±100 the full control effect.", "data": [{"target": "Cytochrome P450 2D6 (Homo sapiens) (UniProt P10635)", "sequence (P10635 whole entry, looked up)": "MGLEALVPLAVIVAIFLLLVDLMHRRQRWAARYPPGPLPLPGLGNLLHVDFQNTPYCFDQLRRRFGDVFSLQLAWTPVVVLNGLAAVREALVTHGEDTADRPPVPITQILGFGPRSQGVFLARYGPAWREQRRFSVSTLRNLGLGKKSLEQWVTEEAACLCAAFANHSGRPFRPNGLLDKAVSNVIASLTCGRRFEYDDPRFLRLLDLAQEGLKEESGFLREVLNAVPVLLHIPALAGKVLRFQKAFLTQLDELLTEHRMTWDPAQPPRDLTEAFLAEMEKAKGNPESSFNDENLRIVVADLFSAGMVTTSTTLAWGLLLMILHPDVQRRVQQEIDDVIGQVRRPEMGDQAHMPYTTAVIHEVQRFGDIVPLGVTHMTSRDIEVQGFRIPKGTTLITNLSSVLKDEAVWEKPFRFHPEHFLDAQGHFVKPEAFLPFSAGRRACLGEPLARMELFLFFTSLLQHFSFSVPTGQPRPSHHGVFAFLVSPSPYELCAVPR", "experiment": "Cytochrome panel assay with activity outcomes", "details": "recombinant CYP, pro-luciferin dealkylation, luminescence, p450-cyp2d6; series mostly up to 57.1 µM", "values": [{"smiles": "COC(=O)NC/C=C\\c1nc(CC/C=C\\C(=O)O[C@H]2C[C@H]3CC(=O)O[C@@H](/C=C\\CC(C)C)C[C@@H]4CC[C@H](C)[C@H](C[C@@H](OC)C[C@H](C2)O3)O4)co1", "activity, negative = inhibition": "-6.57% [at 11.4 µM]"}, {"smiles": "C[C@@]12CC[C@H]3[C@@H](CCC4=CC(=O)CC[C@]43C)[C@H]1CC[C@H]2C(=O)CO", "AC50": "inactive"}, {"smiles": "C[n+]1c(/C=C\\c2ccc(O)c3ncccc23)[se]c2ccccc21", "AC50": "1 µM (active)"}, {"smiles": "COc1cc([C@H]2c3cc4c(cc3[C@@H](O)[C@@H]3COC(=O)[C@H]23)OCO4)cc(OC)c1OC", "activity, negative = inhibition": "-7.23% [at 25.6 µM]"}, {"smiles": "COc1cccc(-n2c(O)c(C=NCCN3CCOCC3)c(=O)[nH]c2=O)c1", "AC50": "inactive"}, {"smiles": "C[C@@]12CCC(=O)C=C1C=C[C@H]1[C@H]3CC[C@](O)(CCC(=O)O)[C@]3(C)CC[C@@H]12", "AC50": "inactive"}, {"smiles": "NC(=O)c1cc(N2CC2)c([N+](=O)[O-])cc1[N+](=O)[O-]", "AC50": "inactive"}, {"smiles": "O=C(O)Cc1cnc[nH]1", "AC50": "inactive"}, {"smiles": "CC(C)CN1CC2(CCN(C(=O)c3ccncc3)CC2)C1", "AC50": "3.98 µM (active)"}, {"smiles": "NC(N)=NS(=O)(=O)c1ccc(N)cc1", "activity, negative = inhibition": "4.32% [at 25.6 µM]"}, {"smiles": "COC(=O)N1CCC2(CCN(CC(C)C)CC2)CC1", "AC50": "10 µM (active)"}, {"smiles": "Nc1nnnn1CCO", "activity, negative = inhibition": "3.8% [at 11.4 µM]"}, {"smiles": "CC(=O)O[C@H]1CC[C@@]2(C)C(=CC[C@@H]3[C@H]2CC[C@]2(C)C(=O)CC[C@H]32)C1", "AC50": "inactive"}, {"smiles": "CC(C)[C@]1(O)[C@@H](OC(=O)c2ccc[nH]2)[C@]2(O)[C@@]3(C)C[C@@]4(O)O[C@@]5([C@H](O)[C@@H](C)CC[C@]35O)[C@]2(O)[C@]41C", "activity, negative = inhibition": "9.77% [at 11.4 µM]"}, {"smiles": "C[C@]12CC[C@H](O)C[C@@H]1CC[C@H]1[C@H]2CC[C@]2(C)C(=O)CC[C@@H]12", "AC50": "inactive"}, {"smiles": "CC1=C2[C@@H]3OC(=O)[C@@H](C)[C@@H]3CC[C@]2(C)C=CC1=O", "AC50": "inactive"}, {"smiles": "NC[C@H](O)c1ccc(O)cc1", "AC50": "inactive"}, {"smiles": "CCCC(CCC)C(=O)O", "AC50": "inactive"}, {"smiles": "Cn1cc(C(=O)C(=O)N[C@H]2CN3CCC2CC3)c2ccccc21", "AC50": "0.0631 µM (active)"}, {"smiles": "N[C@H](CCCCCP(=O)(O)O)C(=O)O", "AC50": "inactive"}, {"smiles": "Cn1cccc1CNCCc1ccccc1", "AC50": "2.51 µM (active)"}, {"smiles": "N[C@@H](Cn1cc(I)c(=O)[nH]c1=O)C(=O)O", "AC50": "inactive"}, {"smiles": "c1ccc(N2CCC3(CCNCC3)CC2)nc1", "AC50": "1.26 µM (active)"}, {"smiles": "CN(C)C(=O)Oc1ccc[n+](C)c1", "AC50": "inactive"}, {"smiles": "N[C@H](C(=O)O)c1cc(=O)[nH]o1", "AC50": "inactive"}, {"smiles": "CC[N+](C)(C)c1cccc(O)c1", "AC50": "inactive"}, {"smiles": "N/C(=N\\N=C/c1ccc(-c2ccc(O)c(C(=O)O)c2)o1)N[N+](=O)[O-]", "AC50": "inactive"}, {"smiles": "CCOC(=O)N1CCC(NC(=O)CCc2nc(C3=CCN(C)CC3)no2)CC1", "AC50": "inactive"}, {"smiles": "CCCn1c(=O)c2[nH]c(C3CCCC3)nc2n(CCCOC(=O)c2ccc(S(=O)(=O)F)cc2)c1=O", "AC50": "inactive"}, {"smiles": "CN1CC[C@@]23c4ccccc4N[C@H]1[C@]21CCN(C)[C@@H]3Nc2ccccc21", "AC50": "inactive"}, {"smiles": "Cc1ccccc1-c1cncnc1NCCc1cnc[nH]1", "AC50": "12.6 µM (active)"}, {"smiles": "C#CCN(C)[C@H](C)Cc1ccccc1", "AC50": "inactive"}, {"smiles": "COCCn1c(SCc2nc3sc(C(=O)OC)c(C)c3c(=O)[nH]2)nc2ccccc21", "AC50": "10 µM (active)"}, {"smiles": "N=C(N)SCc1ccc(Cl)c2ccccc12", "note": "(tested in a mixture with another compound)", "AC50": "3.16 µM (active)"}, {"smiles": "CN(CCc1ccc(Cl)c(Cl)c1)[C@H]1CCCC[C@H]1N1CCCC1", "AC50": "0.00631 µM (active)"}, {"smiles": "CC(=Nc1c(C)n(C)n(-c2ccccc2)c1=O)c1c(O)n(Cc2ccccc2)c(=O)[nH]c1=O", "AC50": "inactive"}, {"smiles": "O=C(O)c1nn(Cc2ccc(Cl)cc2Cl)c2ccccc12", "AC50": "inactive"}, {"smiles": "CCC12C=CCN3CCC4(c5cc(Br)c(OC)cc5N(C)C4C(O)(C(=O)OC)C1OC(C)=O)C32", "note": "(stereo not drawn)", "AC50": "2.51 µM (active)"}, {"smiles": "O=C(c1cc(=O)[nH]c2ccc(Br)cc12)N1CCC2(CC1)OCCO2", "AC50": "inactive"}, {"smiles": "O=C(c1ccco1)N1CCC[C@@]2(CCN(Cc3ccncc3)C2)C1", "AC50": "12.6 µM (active)"}, {"smiles": "C[C@H](N[C@@H](C)CCc1ccccc1)[C@H](O)c1ccc(O)cc1", "AC50": "2 µM (active)"}, {"smiles": "CC(=O)OC1N=C(c2ccccc2)c2cc(Br)ccc2N(C)C1=O", "note": "(stereo not drawn)", "AC50": "inactive"}, {"smiles": "COc1cc2c(cc1OC)[C@@]13CCN4CC5=CCO[C@H](CC(=O)O)[C@@H]([C@H]1N2)[C@H]5C[C@H]43", "activity, negative = inhibition": "-8.05% [at 11.4 µM]"}, {"smiles": "CN(C)CS/C(N)=N/[C@H](O)C(Cl)(Cl)Cl", "activity, negative = inhibition": "-6.69% [at 11.4 µM]"}, {"smiles": "CC(=O)OCC1=C(C(=O)[O-])N2C(=O)[C@@H](NC(=O)CCC[C@@H](N)C(=O)[O-])[C@@H]2SC1.[Zn+2]", "AC50": "inactive"}, {"smiles": "NCC1(CC(=O)O)CCCCC1", "AC50": "inactive"}, {"smiles": "CC(Oc1ccc(-c2ccccc2)cc1)C(=O)O", "note": "(stereo not drawn)", "AC50": "inactive"}, {"smiles": "C=C1[C@@H]2CC[C@H]3[C@@]4(C)C[C@@H](O[C@@H]5O[C@H](CO)[C@H](OS(=O)(=O)O)[C@@H](OS(=O)(=O)O)[C@@H]5OC(=O)CC(C)C)C[C@@H](C(=O)O)[C@H]4CC[C@@]3(C2)[C@H]1O", "AC50": "inactive"}, {"smiles": "CCCCN1C(=O)/C(=C\\c2ccco2)C(=O)N(CCc2ccccc2)C1=O", "AC50": "inactive"}, {"smiles": "O=[As](O)(O)c1ccc2nc3cc([As](=O)(O)O)ccc3nc2c1", "activity, negative = inhibition": "14.5% [at 11.4 µM]"}, {"smiles": "CN1[C@@H]2CC[C@H]1CC(NC(=O)c1nn(C)c3ccccc13)C2", "note": "(stereo partly drawn)", "AC50": "inactive"}, {"smiles": "CCC1=C(C[C@H]2NCCc3cc(OC)c(OC)cc32)C[C@H]2c3ccccc3CCN2C1", "AC50": "0.316 µM (active)"}, {"smiles": "CCN1C[C@]2(C)CC[C@H](O)[C@@]34[C@@H]5CC6[C@@H](OC)C[C@@](O)([C@@H]5[C@@H]6O)[C@H](C[C@@H]23)[C@H]14", "AC50": "inactive"}, {"smiles": "CCn1cnc2c(Nc3cccc(Cl)c3)nc(N[C@@H]3CCCC[C@H]3N)nc21", "AC50": "25.1 µM (active)"}, {"smiles": "C=C[C@H]1CN2CC[C@@H]1C[C@H]2[C@@H](O)c1ccnc2ccccc12", "AC50": "3.16 µM (active) and 501 nM (active)"}, {"smiles": "CCCN(CCC)CCc1c[nH]c2ccc(C(N)=O)cc12", "AC50": "39.8 µM (active)"}, {"smiles": "CC[C@H](C(=O)[C@H](C)[C@H](O)[C@H](C)CCc1ccc(C)c(O)c1C(=O)O)[C@H]1O[C@](CC)([C@@H]2CC[C@@](O)(CC)[C@H](C)O2)C[C@H]1C", "AC50": "inactive"}, {"smiles": "CCCN1CCC[C@H](c2cccc(O)c2)C1", "AC50": "inactive"}, {"smiles": "CN1[C@@H]2CC[C@H]1CC(O)C2", "note": "(stereo partly drawn)", "AC50": "inactive"}, {"smiles": "NC(=O)CN1CCCC1=O", "AC50": "inactive"}, {"smiles": "COC(=O)C1=CCCN(C)C1", "AC50": "inactive"}, {"smiles": "CC[C@H](Oc1ccc(Cl)cc1)C(=O)OC1C[C@H]2CC[C@@H](C1)N2C", "note": "(stereo partly drawn)", "AC50": "0.00631 µM (active)"}, {"smiles": "Clc1cc(I)cc(Cl)c1NC1=NCCN1", "AC50": "3.98 µM (active)"}, {"smiles": "CN1C(=O)CCS(=O)(=O)[C@H]1c1ccc(Cl)cc1", "AC50": "inactive"}, {"smiles": "COc1ccc(C2NCc3ccc4c(c3-n3cccc32)OCO4)cc1OC", "note": "(stereo not drawn)", "AC50": "0.398 µM (active)"}, {"smiles": "Nc1ncnc2c1ncn2[C@@H]1O[C@@H](COP(=O)(O)CP(=O)(O)OP(=O)(O)O)[C@H](O)[C@@H]1O", "AC50": "inactive"}, {"smiles": "CC(=O)N1CCC2(CC1)CC(=O)c1cc(OCC(=O)N3CCN(C)CC3)ccc1O2", "AC50": "inactive"}, {"smiles": "CCC12CN3CC(CC)(CN(C1)C3c1cccnc1)C2=O", "note": "(stereo not drawn)", "AC50": "inactive"}, {"smiles": "CCOP(=O)(CN(CC)CCNP(=O)(OCC)OCC)OCC", "AC50": "inactive"}, {"smiles": "CC(NCc1ccc(Cl)cc1)C(O)c1ccccc1", "note": "(stereo not drawn)", "AC50": "0.0708 µM (active)"}, {"smiles": "O=c1[nH]cnc2[nH]cc(CN3CCCCC3)c12", "activity, negative = inhibition": "7.9% [at 11.4 µM]"}, {"smiles": "NCCCC[C@H](N[C@@H](CCc1ccccc1)C(=O)O)C(=O)N1CCC[C@H]1C(=O)O", "activity, negative = inhibition": "10.4% [at 25.6 µM]"}, {"smiles": "CN(C)CCC=C1c2ccccc2CCc2ccccc21", "AC50": "7.94 µM (active)"}, {"smiles": "Nc1ccccc1O.O.O=C(O)[C@H]1[O][Sb][O][C@H]1C(=O)O", "activity, negative = inhibition": "-5.13% [at 11.4 µM]"}, {"smiles": "c1ccc(N2CCCC3(CCNCC3)C2)nc1", "AC50": "10 µM (active)"}, {"smiles": "C=C1C/C(=C\\C)C(=O)O[C@@H]2CCN3CC=C(COC(=O)[C@@]1(C)O)[C@H]23", "activity, negative = inhibition": "3.61% [at 25.6 µM]"}, {"smiles": "O=C(O)C[O][Sb][O]CC(=O)O", "activity, negative = inhibition": "2.9% [at 11.4 µM]"}, {"smiles": "CC1=C(CC[C@H](C)CO)O[C@@H]2C[C@@H]3[C@H]4CC[C@H]5C[C@@H](O)CC[C@]5(C)[C@@H]4CC(=O)[C@@]3(C)[C@@H]12", "activity, negative = inhibition": "-3.67% [at 11.4 µM]"}, {"smiles": "O=C(Oc1ccccc1)N1CCC2(CCCN(C(c3ccccc3)c3ccccc3)C2)CC1", "AC50": "inactive"}, {"smiles": "COC(=O)[C@H]1C(=O)c2ccccc2O[C@@](C(=O)OC)(c2ccccc2)[C@@H]1c1ccccc1", "activity, negative = inhibition": "11.5% [at 11.4 µM]"}, {"smiles": "CC1=C(C)[N+](=O)C2(O)CCCCC2(C)N1[O-]", "note": "(stereo not drawn)", "AC50": "inactive"}, {"smiles": "CC(C)NC(=O)N1CCCC2(CCN(C(=O)Oc3ccccc3)CC2)C1", "AC50": "inactive"}, {"smiles": "O=C(O)c1ccccc1-c1c2cc(Br)c(=O)cc-2oc2[c]([Hg])c(O)c(Br)cc12", "AC50": "inactive"}, {"smiles": "CN(N=O)C(=O)N[C@H]1[C@@H](O)[C@H](O)[C@H](CO)O[C@@H]1O", "AC50": "inactive"}, {"smiles": "O=C(Nc1ccccc1)N1CC[C@@]2(CCCN(C(=O)Oc3ccccc3)C2)C1", "AC50": "inactive"}, {"smiles": "Cn1c(O)c(C(c2ccccn2)c2c(O)n(C)c(=S)n(C)c2=O)c(=O)n(C)c1=S", "AC50": "inactive"}, {"smiles": "C[C@@H]1O[C@H](OC2[C@@H](O)[C@H](O)C(O)[C@H](O)[C@H]2O)[C@@H](N)C[C@@H]1N=C(N)C(=O)O", "note": "(stereo partly drawn)", "activity, negative = inhibition": "3.95% [at 11.4 µM]"}, {"smiles": "Cc1ccc(S(=O)(=O)NCC2CCC(C(=O)N3CCC4(CC3)OCCO4)CC2)cc1", "note": "(stereo not drawn)", "AC50": "inactive"}]}]}
